M1 ag parental: counter-screen for M1 agonists: effect in parental CHO-K1 cells; Fluo-8 calcium fluorescence; scaled to maximal ATP response, vehicle zero; activation, % at 3 µM; 360,000 compounds, 0.48% hits; AID 602248; in the data active means activation above about 15%;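 further: untransfected CHO-K1 host cells lacking M1 receptor as counterscreen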
CHRM1 agonist: agonists of human M1 muscarinic receptor. P11229. CHO-K1 hM1, Fluo-8 calcium fluorescence, agonist mode; 0% DMSO, 100% acetylcholine EC100. activation, % at 3 µM. 360,000 compounds, 0.33% hits. AID 588814;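 active means activation above the run's mean compound activation plus 3 SD, cut at about 16% in these data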;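 further: peak over basal fluorescence ratio within a 140 s kinetic read after compound addition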
Target sequence (P11229 whole entry, looked up): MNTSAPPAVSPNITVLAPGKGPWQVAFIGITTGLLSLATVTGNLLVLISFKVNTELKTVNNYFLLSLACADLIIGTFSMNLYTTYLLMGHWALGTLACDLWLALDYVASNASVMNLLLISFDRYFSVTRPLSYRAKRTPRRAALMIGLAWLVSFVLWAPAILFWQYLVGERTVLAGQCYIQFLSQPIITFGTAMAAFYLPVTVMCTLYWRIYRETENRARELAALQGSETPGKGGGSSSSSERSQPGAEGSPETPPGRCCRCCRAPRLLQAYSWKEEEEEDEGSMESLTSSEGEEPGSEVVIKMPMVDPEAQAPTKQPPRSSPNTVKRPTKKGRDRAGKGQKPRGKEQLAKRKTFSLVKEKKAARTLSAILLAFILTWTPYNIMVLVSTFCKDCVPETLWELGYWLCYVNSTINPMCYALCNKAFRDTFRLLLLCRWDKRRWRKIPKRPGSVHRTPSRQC
CHRM1 antagonist: antagonists of human M1 muscarinic receptor. CHO-K1 hM1, Fluo-8 calcium fluorescence, ACh EC80 antagonist. P11229. 360,000 compounds, 1.3% hits. inhibition, % at 3 µM;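 active means percent inhibition above its own plate's cutoff, namely the mean of that plate's compound wells plus 3 SD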;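 further: peak over basal fluorescence ratio during 140 s after agonist addition; 0% = ACh EC80 plus DMSO and 100% = DMSO alone without agonist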
CHO-K1 Ca antag: counter-screen for M1 antagonists: effect in parental CHO-K1 cells | ATP-induced calcium, Fluo-8 fluorescence | inhibition, % at 3 µM | 360,000 compounds, 0.6% hits;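 active means inhibition above a per-plate cutoff, the plate's mean sample inhibition plus 3 SD, cut at about 24% in these data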;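 further: 0% = DMSO plus EC80 ATP and 100% = DMSO alone without ATP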
M1 PAM parental: M1 PAM counterscreen hit in parental CHO-K1 cells | ATP EC20, Fluo-8 calcium fluorescence; 0% at ATP EC20, 100% at ATP max | activation, % at 3 µM | 360,000 compounds, 0.02% hits | AID 602247;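 active means activation above the run cutoff, the mean activation of all test compounds plus 3 SD, cut at about 40% in these data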;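 further: peak over basal fluorescence ratio in a 140 s read after ATP addition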
CHRM1 PAM: positive allosteric modulators of human M1 muscarinic receptor | P11229 | CHO-K1 hM1, Fluo-8 calcium fluorescence, ACh EC20; 0% = ACh EC20, 100% = maximal ACh | 360,000 compounds, 0.088% hits | activation, % at 3 µM | AID 588819; in the data active means activation above about 19%, passing the limit was not always enough
* hit, by the source's call. In the library only some 2.3% were active in any assay of this set; here they are far more common.

How did NCC1CC2c3ccccc3C1c1ccccc12 (configuration not stated) do in these assays?
M1 ag parental: 2; CHRM1 agonist: -9; CHRM1 antagonist: 28*; CHO-K1 Ca antag: -2; M1 PAM parental: 1; CHRM1 PAM: -17

How did CN(Cc1ccc(C(C)(C)C)cc1)C(=O)C1CCN(C(=O)Nc2ccccc2)CC1 do in these assays?
M1 ag parental: 5; CHRM1 agonist: -4; CHRM1 antagonist: -6; CHO-K1 Ca antag: -1; M1 PAM parental: 0; CHRM1 PAM: 2

Results for O=c1c2ccccc2c(-c2ccccc2)nn1Cc1c(Cl)cccc1Cl ?
M1 ag parental: 0; CHRM1 agonist: -1; CHRM1 antagonist: -5; CHO-K1 Ca antag: -12; M1 PAM parental: 19; CHRM1 PAM: 2

How did Cc1cc(-n2cccn2)ccc1CN1CCN(C2CCCC2)C(CCO)C1 (configuration not stated) do in these assays?
M1 ag parental: 0; CHRM1 agonist: -4; CHRM1 antagonist: 100*; CHO-K1 Ca antag: 6; M1 PAM parental: -13; CHRM1 PAM: -20

How did COc1cc(-c2coc3c(C(=O)NCc4ccc(C(F)(F)F)cc4)cccc23)ccc1O do in these assays?
M1 ag parental: 1; CHRM1 agonist: -3; CHRM1 antagonist: -9; CHO-K1 Ca antag: -12; M1 PAM parental: -1; CHRM1 PAM: 2

What do the screens show for `COC(=O)c1cc[n+](CC(=O)c2ccccc2)cc1`?
M1 ag parental: 0; CHRM1 agonist: 30*; CHRM1 antagonist: -7; CHO-K1 Ca antag: -11; M1 PAM parental: 16; CHRM1 PAM: -1

How did N#CCc1c(C#N)c(N)nc(N2CCN(C=O)CC2)c1C#N do in these assays?
M1 ag parental: 0; CHRM1 agonist: -5; CHRM1 antagonist: 6; CHO-K1 Ca antag: 24*; M1 PAM parental: -8; CHRM1 PAM: -11

What do the screens show for `O=C(NNC(=O)c1cccs1)c1ccc(Cl)c(Cl)c1`?
M1 ag parental: 0; CHRM1 agonist: -1; CHRM1 antagonist: 3; CHO-K1 Ca antag: -2; M1 PAM parental: 5; CHRM1 PAM: 10

What do the screens show for `COc1cc(NC(=O)C(C)Oc2ccccc2)c(OC)cc1NC(=O)c1ccccc1` (configuration not stated)?
M1 ag parental: 0; CHRM1 agonist: 4; CHRM1 antagonist: -12; CHO-K1 Ca antag: 24*; M1 PAM parental: -24; CHRM1 PAM: 17

What do the screens show for `CC(=O)c1cn(CCOc2ccccc2C)c2ccccc12`?
M1 ag parental: 13; CHRM1 agonist: 1; CHRM1 antagonist: 33*; CHO-K1 Ca antag: 6; M1 PAM parental: 18; CHRM1 PAM: -12

How did CN(C)CCOCCSc1ccc(Cl)cc1 do in these assays?
M1 ag parental: 0; CHRM1 agonist: -7; CHRM1 antagonist: 5; CHO-K1 Ca antag: -3; M1 PAM parental: 18; CHRM1 PAM: -8

What do the screens show for `COc1ccccc1C(=O)NC(CCSC)C(=O)NCCCSc1ccccc1` (configuration not stated)?
M1 ag parental: 1; CHRM1 agonist: -5; CHRM1 antagonist: -9; CHO-K1 Ca antag: -2; M1 PAM parental: 27; CHRM1 PAM: 7

What do the screens show for `CC(C)C[C@@H](COCc1cccc(Cl)c1)N1CCN(C(=O)c2ccc(C(F)(F)F)cc2)CCC1=O`?
M1 ag parental: 11; CHO-K1 Ca antag: -6; M1 PAM parental: 12

What do the screens show for `N/C(Cc1ccccc1Sc1ccccc1)=N\O`?
M1 ag parental: 1; CHRM1 agonist: -1; CHRM1 antagonist: 2; CHO-K1 Ca antag: -3; M1 PAM parental: 6; CHRM1 PAM: -2

Results for CC(C)(C)c1ccc(C(=O)N2CCC(=O)N(C(COCc3ccccc3)Cc3ccccc3)CC2)cc1 (configuration not stated) ?
M1 ag parental: 2; CHRM1 agonist: -5; CHRM1 antagonist: 33*; CHO-K1 Ca antag: -1; M1 PAM parental: -13; CHRM1 PAM: -22

What do the screens show for `Cc1cccc(OCC(=O)Nc2ccc(C(=O)Nc3ccccc3C(=O)O)cc2)c1C`?
M1 ag parental: -1; CHRM1 agonist: 0; CHRM1 antagonist: -6; CHO-K1 Ca antag: 10; M1 PAM parental: 1; CHRM1 PAM: 6

Results for Cc1ccc(S(=O)(=O)N2C[C@H]3[C@H]4C(=O)N(c5ccccc5)C(=O)[C@H]4C[C@H](OC(=O)NC4CCCC4)[C@@]3(O)C2)cc1 ?
M1 ag parental: 0; CHRM1 agonist: -2; CHRM1 antagonist: -7; CHO-K1 Ca antag: -2; M1 PAM parental: 17; CHRM1 PAM: 4

How did COc1cccc(NC(=O)CC(=O)c2ccccc2)c1 do in these assays?
M1 ag parental: 0; CHRM1 agonist: -2; CHRM1 antagonist: 14; CHO-K1 Ca antag: -4; M1 PAM parental: -2; CHRM1 PAM: 0

Results for Cc1ccc(Cn2c(CN(C)Cc3ccccc3)nc3c2c(=O)n(C)c(=O)n3C)cc1 ?
M1 ag parental: 5; CHRM1 agonist: 16*; CHRM1 antagonist: 7; CHO-K1 Ca antag: -4; M1 PAM parental: 17; CHRM1 PAM: 1

Results for C[C@@]12C(=O)Nc3cc(F)ccc3C(=O)N1[C@H]1c3ccccc3OC[C@@H]1[C@@H]2c1ccccc1 ?
M1 ag parental: 1; CHRM1 agonist: -5; CHRM1 antagonist: 75*; CHO-K1 Ca antag: -21; M1 PAM parental: 17; CHRM1 PAM: -33

What do the screens show for `O=C(CN1C(=O)C(=O)N(C2CCCC2)C1=O)Nc1ccc(N2CCOCC2)cc1`?
M1 ag parental: 1; CHRM1 agonist: 2; CHRM1 antagonist: -3; CHO-K1 Ca antag: -18; M1 PAM parental: 6; CHRM1 PAM: 10

How did CC(=O)Nc1ccc(NC(=O)c2nc(S(=O)(=O)Cc3cccc(C)c3)ncc2Cl)cc1 do in these assays?
M1 ag parental: 0; CHRM1 agonist: -5; CHRM1 antagonist: 17; CHO-K1 Ca antag: 11; M1 PAM parental: -30; CHRM1 PAM: -6

What do the screens show for `CNCCCCOc1ccccc1-c1ccccc1`?
M1 ag parental: 4; CHRM1 agonist: -8; CHRM1 antagonist: 37*; CHO-K1 Ca antag: -5; M1 PAM parental: 14; CHRM1 PAM: -23

What do the screens show for `O=C(CC1OC(=O)c2ccccc21)NNC(=O)c1ccc(F)cc1` (configuration not stated)?
M1 ag parental: 1; CHRM1 agonist: -1; CHRM1 antagonist: -1; CHO-K1 Ca antag: 0; M1 PAM parental: 20; CHRM1 PAM: 6

Results for C=CCNC(=S)NNC(=O)c1cccn(Cc2ccc(Cl)cc2)c1=O ?
M1 ag parental: 0; CHRM1 agonist: -6; CHRM1 antagonist: -4; CHO-K1 Ca antag: 9; M1 PAM parental: 0; CHRM1 PAM: 14

Results for CCOC(=O)C1CCCN(C(=O)Cc2c(C(=O)O)[nH]c3ccccc23)C1 (configuration not stated) ?
M1 ag parental: 3; CHRM1 agonist: 73*; CHRM1 antagonist: 64*; CHO-K1 Ca antag: -9; M1 PAM parental: 24; CHRM1 PAM: -29

Screens: PubChem BioAssay, The Scripps Research Institute Molecular Screening Center
